Source: PubChem
This is one part of a sample in which hits are shown more often than they occur.
IDE exosite inh – insulin-degrading enzyme (human) exo-site inhibition; AID 1259349; 17,000 tested, 6.3% active; purified IDE, FL-6b probe fluorescence polarization; active compounds read low; z-score at 20 µM; P14735;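 active means z-score of -3 or lower, meaning strong loss of probe binding signal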;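 further: His-tagged human IDE residues 42-1019 made in E. coli with 30 nM FL-6b probe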
Target sequence (P14735 42-1019 limits assumed): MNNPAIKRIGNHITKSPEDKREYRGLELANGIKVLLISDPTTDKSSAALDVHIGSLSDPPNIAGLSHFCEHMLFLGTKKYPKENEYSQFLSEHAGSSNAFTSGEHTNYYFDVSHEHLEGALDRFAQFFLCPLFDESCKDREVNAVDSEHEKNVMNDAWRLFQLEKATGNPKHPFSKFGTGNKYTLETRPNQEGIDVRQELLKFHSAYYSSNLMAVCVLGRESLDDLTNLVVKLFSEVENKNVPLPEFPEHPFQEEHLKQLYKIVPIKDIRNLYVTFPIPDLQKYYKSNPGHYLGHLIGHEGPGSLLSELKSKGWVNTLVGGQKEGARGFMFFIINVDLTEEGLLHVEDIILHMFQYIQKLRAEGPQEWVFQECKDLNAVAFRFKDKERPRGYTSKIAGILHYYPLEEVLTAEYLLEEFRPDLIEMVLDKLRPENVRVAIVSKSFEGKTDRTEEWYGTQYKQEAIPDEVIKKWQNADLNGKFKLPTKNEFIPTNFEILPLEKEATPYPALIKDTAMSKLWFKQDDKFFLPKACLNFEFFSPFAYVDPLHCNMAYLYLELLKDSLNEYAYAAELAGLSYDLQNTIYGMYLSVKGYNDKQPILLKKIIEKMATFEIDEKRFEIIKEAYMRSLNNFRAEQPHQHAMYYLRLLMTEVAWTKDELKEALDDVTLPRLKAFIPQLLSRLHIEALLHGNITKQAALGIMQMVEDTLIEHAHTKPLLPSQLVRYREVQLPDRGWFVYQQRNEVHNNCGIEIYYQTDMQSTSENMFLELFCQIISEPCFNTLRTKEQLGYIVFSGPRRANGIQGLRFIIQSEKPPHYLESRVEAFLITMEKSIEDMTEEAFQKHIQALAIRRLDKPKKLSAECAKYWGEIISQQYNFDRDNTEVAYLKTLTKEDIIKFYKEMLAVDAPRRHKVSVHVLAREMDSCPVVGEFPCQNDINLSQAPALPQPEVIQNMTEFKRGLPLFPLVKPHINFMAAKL
Numbers without * were called inactive.

Screening COC(=O)[C@H]1[C@H](CO)[C@H]2Cn3c(cccc3=O)[C@@H]1N2CCc1ccccc1 returned IDE exosite inh -1.25.
`O=C(Cc1ccccn1)N1CCCCN2[C@H](CO)[C@@H](c3ccc(C#Cc4ccccc4)cc3)[C@@H]2C1` gave IDE exosite inh -4.94*.
COc1cccc(-c2ccc([C@@H]3[C@@H](CO)N4CCCCN(C(=O)Cc5ccncc5)C[C@@H]34)cc2)c1 was read as IDE exosite inh -2.33.
For COc1cccc(-c2ccc([C@H]3[C@@H](CO)N4CCCCN(C(=O)Cc5ccncc5)C[C@@H]34)cc2)c1 the results were IDE exosite inh 1.12.
CC(C)CC#Cc1ccc([C@@H]2[C@@H](CO)N3CCCCN(C(=O)Cc4ccccn4)C[C@@H]23)cc1 was read as IDE exosite inh 5.11.
Screening OC[C@@H]1[C@@H]2c3ccccc3NC[C@@H]2N1Cc1cccnc1 returned IDE exosite inh 1.07.
Screening C/C=C/c1ccc(C2[C@@H]3CN(C(=O)CN(C)C)C[C@H]2N3)cc1 (some centres not stated) returned IDE exosite inh 0.547.
For O=C(Cc1ccncc1)N1CCCCN2[C@H](CO)[C@H](c3ccc(C#Cc4ccccc4F)cc3)[C@H]2C1 the results were IDE exosite inh -4.15*.
For O=C(Cc1ccccn1)N1CCCCN2[C@H](CO)[C@H](c3ccc(C#Cc4ccccc4)cc3)[C@H]2C1 the results were IDE exosite inh -9.51*.
For O=C(Cc1ccncc1)N1CCCCN2[C@@H](CO)[C@@H](c3ccc(C#Cc4ccccc4F)cc3)[C@@H]2C1 the results were IDE exosite inh -5.42*.
C/C=C/c1ccc([C@@H]2[C@@H](CO)N3CCCCN(C(=O)Cc4cccnc4)C[C@@H]23)cc1 was read as IDE exosite inh 0.0789.
`COc1cccc(-c2ccc([C@@H]3[C@H](CO)N4CCCCN(C(=O)Cc5ccncc5)C[C@@H]34)cc2)c1` gave IDE exosite inh -3.86*.
Screening CN(C)CC#Cc1ccc([C@@H]2[C@H]3CN(C(=O)Cc4ccccn4)CCCCN3[C@H]2CO)cc1 returned IDE exosite inh 0.567.
For O=C(Cc1cccnc1)N1CCCCN2[C@H](CO)[C@@H](c3ccc(/C=C/c4ccccc4)cc3)[C@@H]2C1 the results were IDE exosite inh -8.82*.
For C/C=C/c1ccc([C@H]2[C@@H](CO)N3CCCCN(C(=O)Cc4ccncc4)C[C@H]23)cc1 the results were IDE exosite inh 0.653.
For COc1ccc(-c2ccc([C@H]3[C@@H](CO)N4CCCCN(C(=O)Cc5ccccc5)C[C@@H]34)cc2)cc1 the results were IDE exosite inh 0.578.
`O=C(Cc1ccncc1)N1CCCCN2[C@H](CO)[C@@H](c3ccc(C#Cc4ccccc4F)cc3)[C@H]2C1` gave IDE exosite inh -2.46.
COc1ccc(-c2ccc([C@@H]3[C@H](CO)N4CCCCN(C(=O)Cc5ccccc5)C[C@@H]34)cc2)cc1 was read as IDE exosite inh -3.14*.
`COc1ccc(C#Cc2ccc([C@@H]3[C@H](CO)N4CCCCN(C(=O)Cc5cccnc5)C[C@@H]34)cc2)cc1` gave IDE exosite inh 4.56.
For O=C(Cc1cccnc1)N1CCCCN2[C@H](CO)[C@@H](c3ccc(C#CC4CCCC4)cc3)[C@@H]2C1 the results were IDE exosite inh 3.18.
For COc1ccc(C#Cc2ccc([C@@H]3[C@@H](CO)N4CCCCN(C(=O)Cc5cccnc5)C[C@H]34)cc2)cc1 the results were IDE exosite inh -1.2.
C/C=C/c1ccc([C@@H]2[C@H](CO)N3CCCCN(C(=O)Cc4cccnc4)C[C@@H]23)cc1 was read as IDE exosite inh -0.605.
Screening O=C(Cc1cccnc1)N1CCCCN2[C@H](CO)[C@@H](c3ccc(/C=C/c4ccccc4)cc3)[C@H]2C1 returned IDE exosite inh -9.36*.
Screening c1cncc(-c2ccc(C3[C@H]4CNC[C@@H]3N4CC3CC3)cc2)c1 (some centres not stated) returned IDE exosite inh -0.893.
Screening O=C(Cc1ccncc1)N1CCCCN2[C@@H](CO)[C@@H](c3ccc(C#CC4(O)CCCC4)cc3)[C@@H]2C1 returned IDE exosite inh 2.77.
Screening N#Cc1cccc(-c2ccc([C@@H]3[C@H]4CN(C(=O)Cc5ccccc5)CCCCN4[C@H]3CO)cc2)c1 returned IDE exosite inh 3.86.
Screening O=C(Cc1cccnc1)N1CCCCN2[C@H](CO)[C@H](c3ccc(/C=C/c4ccccc4)cc3)[C@H]2C1 returned IDE exosite inh -11.4*.
Screening O=C(Cc1ccccn1)N1CCCCN2[C@@H](CO)[C@H](c3ccc(C#Cc4ccccc4)cc3)[C@@H]2C1 returned IDE exosite inh -7.32*.
`N#Cc1cccc(-c2ccc([C@H]3[C@H]4CN(C(=O)Cc5ccncc5)CCCCN4[C@H]3CO)cc2)c1` gave IDE exosite inh 1.33.
`O=C(Cc1ccccc1)N1CCCCN2[C@H](CO)[C@@H](c3ccc(C#Cc4ccccc4)cc3)[C@H]2C1` gave IDE exosite inh 0.705.
`O=C(Cc1ccncc1)N1CCCCN2[C@H](C1)[C@H](c1ccc(C#CC3(O)CCCC3)cc1)[C@@H]2CO` gave IDE exosite inh 4.4.
For O=C(Cc1ccccn1)N1CCCCN2[C@@H](CO)[C@@H](c3ccc(Br)cc3)[C@@H]2C1 the results were IDE exosite inh 3.24.
CCCC#Cc1ccc([C@@H]2[C@H]3CN(C(=O)Cc4ccccn4)CCCCN3[C@H]2CO)cc1 was read as IDE exosite inh -1.7.
`O=C(Cc1ccccc1)N1CCCCN2[C@H](CO)[C@@H](c3ccc(C#Cc4ccccc4)cc3)[C@@H]2C1` gave IDE exosite inh -1.3.
For O=C1CNC[C@H]2[C@H](c3ccc(Br)cc3)[C@@H](CO)N12 the results were IDE exosite inh -0.148.
For O=C1CNC[C@@H]2[C@@H](c3ccc(Br)cc3)[C@@H](CO)N12 the results were IDE exosite inh -0.991.
O=C(Cc1ccccn1)N1CCCCN2[C@H](CO)[C@@H](c3ccc(C#Cc4ccccc4)cc3)[C@H]2C1 was read as IDE exosite inh -0.973.
For COc1cccc(-c2ccc([C@@H]3[C@@H](CO)N4CCCCN(C(=O)Cc5ccncc5)C[C@H]34)cc2)c1 the results were IDE exosite inh 0.0789.
Screening COc1ccc(C#Cc2ccc([C@@H]3[C@H](CO)N4CCCCN(C(=O)Cc5ccncc5)C[C@@H]34)cc2)cc1 returned IDE exosite inh 3.78.
For COc1ccc(-c2ccc([C@H]3[C@H](CO)N4CCCCN(C(=O)Cc5ccccc5)C[C@@H]34)cc2)cc1 the results were IDE exosite inh 0.588.
For O=C([C@H]1N[C@H]2c3cccc(=O)n3C[C@H]2[C@@H]1CO)N1CCCCC1 the results were IDE exosite inh 0.868.
Screening N#Cc1ccc(-c2ccc([C@@H]3[C@H]4CN(C(=O)Cc5ccccc5)CCCCN4[C@H]3CO)cc2)cc1 returned IDE exosite inh 0.536.
For O=C(O)C[C@@H]1CC[C@H]2NC[C@H](O)COC[C@@H]2O1 the results were IDE exosite inh 0.271.
Screening C/C=C/c1ccc([C@H]2[C@@H](CO)N3CCCCN(C(=O)Cc4ccncc4)C[C@@H]23)cc1 returned IDE exosite inh 1.55.
COC(=O)[C@@H]1[C@@H](CO)[C@@H]2Cn3c(cccc3=O)[C@H]1N2CCc1ccccc1 was read as IDE exosite inh 0.952.
COCC#Cc1ccc([C@@H]2[C@@H](CO)N3CCCCN(C(=O)Cc4ccccn4)C[C@@H]23)cc1 was read as IDE exosite inh -0.263.
Screening O=C1CNC[C@@H]2[C@H](c3ccc(Br)cc3)[C@@H](CO)N12 returned IDE exosite inh 0.695.
